TDP1 inh: inhibitors of human tyrosyl-DNA phosphodiesterase TDP1; AID 485290; Potency, µM (highest dose often 130 µM), for inactives: top-dose activity change, negative = inhibition, hits mostly inhibitors; 350,000 compounds, 0.28% hits; recombinant TDP1, AlphaScreen DNA substrate cleavage; further: potency means the concentration at half of the fitted maximal effect; on the % scale 0 is the no-effect control and ±100 the full control effect; nearly all actives have a fitted effect of over 40% in size
Target sequence (Q9NUW8 whole entry, looked up): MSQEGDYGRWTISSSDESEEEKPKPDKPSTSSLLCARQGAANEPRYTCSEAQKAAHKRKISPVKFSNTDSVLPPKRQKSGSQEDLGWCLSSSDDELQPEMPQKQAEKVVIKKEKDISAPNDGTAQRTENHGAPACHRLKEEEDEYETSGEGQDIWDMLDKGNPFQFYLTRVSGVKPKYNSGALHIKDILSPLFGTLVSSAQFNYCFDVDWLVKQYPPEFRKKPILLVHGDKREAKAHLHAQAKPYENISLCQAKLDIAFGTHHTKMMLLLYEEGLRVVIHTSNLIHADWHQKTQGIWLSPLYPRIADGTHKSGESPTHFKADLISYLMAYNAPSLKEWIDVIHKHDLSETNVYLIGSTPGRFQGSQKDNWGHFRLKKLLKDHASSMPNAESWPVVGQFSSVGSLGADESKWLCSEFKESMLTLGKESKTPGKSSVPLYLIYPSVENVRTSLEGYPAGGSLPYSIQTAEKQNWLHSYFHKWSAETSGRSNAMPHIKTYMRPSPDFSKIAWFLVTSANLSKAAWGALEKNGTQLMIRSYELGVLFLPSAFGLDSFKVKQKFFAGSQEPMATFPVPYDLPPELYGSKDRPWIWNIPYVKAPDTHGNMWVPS
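Compounds were preincubated with Tdp1 (1 nM final) for 15 min at room temperature before substrate (15 nM final) started a 5 min reaction; beads (10 ug/ml final) were then added for 10 min before AlphaScreen detection.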
DT40 TDP1 CPT: growth inhibition of DT40 Tdp1-/-;hTDP1 cells with camptothecin (screen for TDP1 inhibitors); chicken DT40 Tdp1-/-;hTDP1 cells + 20 nM CPT, ATP luminescence, 48 h; AID 686979; Potency, µM (titrated, usually from 46.2 µM), without a hit: at the highest dose activity change, negative = growth inhibition, usual class: inhibitors; 420,000 compounds, 12% hits; further: potency means the concentration at half of the fitted maximal effect; on the % scale 0 is the no-effect control and ±100 the full control effect; nearly all actives have a fitted effect of over 55% in size
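Cell growth measured by CellTiter-Glo luminescence after a minimum 48 h, 37 C compound exposure with 20 nM CPT in Tdp1-knockout DT40 cells stably expressing hTDP1, seeded 400/well; qHTS titration format.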
HepG2 tox: kills HepG2 cells in TGF-b inhibitor counter-screen. HepG2 CAGA-GFP viability, ATP luminescence, 18 h. 410,000 compounds, 0.76% hits. Potency, µM (top dose mostly 46.1 µM), inactives show at the top dose activity change, negative = cytotoxicity, most hits filed as cytotoxic. AID 588856; further: potency means the concentration at half of the fitted maximal effect
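CellTiter-Glo luminescence gave cytotoxicity after 18 hours at 37 degrees C. The cells were HepG2 CAGA-GFP in 1% FBS DMEM, stimulated with 500 pg/mL TGF-beta after compound addition. %Activity was normalised to no-cell wells (complete cell-killing) and DMSO (no toxicity), and curves were fitted and classified.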
IL-1B inflam inh: inflammasome signaling inhibition, IL-1 beta readout; THP-1 LPS/ATP IL-1B secretion, AlphaLISA, 16 h; hits give low values; activity change, % at 57.5 µM; 360,000 compounds, 4.7% hits; in the data active means activity change below about -50%; inconclusive means mostly about -30% to -49%; further: on the % scale 0 is the no-effect control and ±100 the full control effect
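Secreted IL-1B measured by AlphaLISA bead assay after 16 h compound exposure of THP-1 cells; compounds (final up to 57.5 uM) added 1 h before LPS (250 ng/mL) and ATP (1.25 mM) stimulation; lower signal means less secretion.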
TDP1 cell noCPT: qHTS for Inhibitors of human tyrosyl-DNA phosphodiesterase 1 (TDP1): qHTS in cells in absence of CPT; DT40 Tdp1-/- hTDP1 cells, no CPT, ATP luminescence, 48 h; Potency, µM (doses to about 46.2 µM), without a hit: top-dose activity change, negative = growth inhibition, most hits filed as inhibitors; 420,000 compounds, 15% hits; further: potency means the concentration at half of the fitted maximal effect; on the % scale 0 is the no-effect control and ±100 the full control effect; nearly all actives have a fitted effect of over 55% in size
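Growth of hTDP1-complemented DT40 Tdp1-knockout cells is measured by ATP luminescence after at least 48 hr compound exposure at 37 °C, with DMSO substituting for the 20 nM CPT used in the parallel screen.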
TGFb inhibitor: inhibitors of TGF-b signaling; HepG2 CAGA-GFP TGF-b/SMAD3 reporter, GFP fluorescence, 18 h; TGF-beta stimulated, 500 pg/mL final; Potency, µM (top dose mostly 46.1 µM), without a hit: top-dose activity, negative = inhibition, usual class: inhibitors; 410,000 compounds, 1.2% hits; further: potency means the concentration at half of the fitted maximal effect; on the % scale 0 is the no-effect control and ±100 the full control effect; nearly all actives have a fitted effect of over 65% in size
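Cell-based qHTS in HEPG2 carrying a CAGA-GFP Smad reporter; compounds added before 500 pg/mL final TGF-beta, 18 h incubation at 37 degrees C, GFP fluorescence quantified per cell by imaging cytometry.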
An asterisk follows results filed as active; [ ] = another dose, or the depositor's remark. Compounds with a hit are over-represented: about 19% of the library has one in this group of screens. Unless noted, the call rests on the fitted dose curve; in most records, active means well fitted curve in the direction sought with a large enough effect; inconclusive means small, poorly fitted or top-dose-only effect, or another doubt; inactive means no such curve, though single readings can be large; an effect the other way counts as inactive or inconclusive.

Results for FC(F)(F)c1cc(-c2ccccc2)nc(-n2cc(Cl)cn2)n1 ?
TDP1 inh: -4%; DT40 TDP1 CPT: inconclusive; HepG2 tox: 12%; IL-1B inflam inh: inconclusive; TDP1 cell noCPT: inconclusive; TGFb inhibitor: 4%

Results for CC(C)CC1C(=O)N(Cc2cn(CCC3OCCO3)nn2)CCS(=O)(=O)N1Cc1ccc(-c2ccccc2)cc1 (stereo not drawn) ?
DT40 TDP1 CPT: 18µM*; HepG2 tox: -44%; IL-1B inflam inh: -9; TDP1 cell noCPT: 21µM*; TGFb inhibitor: inconclusive

Results for C=CCC[C@H](Cc1ccc(F)cc1)C(=O)OC[C@H]1CCCN1C(=O)[C@@H](CC=C)CC(=O)NCCO ?
TDP1 inh: 2%; DT40 TDP1 CPT: inconclusive; HepG2 tox: -10%; IL-1B inflam inh: -25; TDP1 cell noCPT: inconclusive; TGFb inhibitor: -25%

How did O=C(O)[C@@H](O)[C@@H](O)[C@@H](O[C@H]1O[C@@H](CO)[C@@H](O)[C@@H](O)[C@@H]1O)[C@@H](O)CO do in these assays?
TDP1 inh: 7%[56.1 µM]

What do the screens show for `COc1ccc(OC)c(NC(=O)C2(C)CCN2C(=O)CCC2CCCC2)c1` (stereo not drawn)?
DT40 TDP1 CPT: 16µM*; HepG2 tox: -31%; IL-1B inflam inh: -4; TDP1 cell noCPT: inconclusive; TGFb inhibitor: inconclusive

Results for Clc1ccc(/C=C/c2ccnc3ccccc23)cc1 ?
DT40 TDP1 CPT: 10µM*; HepG2 tox: -40%; TDP1 cell noCPT: 8.9µM*; TGFb inhibitor: inconclusive

How did Cc1cc(C)n2nc(SCC(=O)Nc3ccc(O)cc3)nc2n1 do in these assays?
TDP1 inh: 6%; DT40 TDP1 CPT: 2%; HepG2 tox: 0%; IL-1B inflam inh: 18; TDP1 cell noCPT: -4%; TGFb inhibitor: 6%

Results for COc1ccc(N(CC(=O)N2CCCCC2)S(=O)(=O)c2ccc(OC)c(OC)c2)cc1 ?
TDP1 inh: 1%[12.3 µM]; DT40 TDP1 CPT: -5%; HepG2 tox: -6%; TDP1 cell noCPT: -4%; TGFb inhibitor: 25%

How did Cc1ccc(S(=O)(=O)CCC(=O)Nc2nc(-c3ccccn3)cs2)cc1 do in these assays?
TDP1 inh: 3%; DT40 TDP1 CPT: 6.5µM*; HepG2 tox: -9%; IL-1B inflam inh: 8; TDP1 cell noCPT: 5.8µM*; TGFb inhibitor: -28%

What do the screens show for `COc1cccc(CN(C)C(=O)c2cc(-c3ccc(F)cc3)nc3ccccc23)c1`?
TDP1 inh: -6%; DT40 TDP1 CPT: 21µM*; HepG2 tox: -38%; IL-1B inflam inh: -29; TDP1 cell noCPT: 21µM*; TGFb inhibitor: -34%

What do the screens show for `N=c1ccn(Cc2cccc(F)c2)cc1`?
TDP1 inh: -1%; DT40 TDP1 CPT: inconclusive; HepG2 tox: -3%; IL-1B inflam inh: 15; TDP1 cell noCPT: 18µM*; TGFb inhibitor: -16%

What do the screens show for `CCN(CC)S(=O)(=O)c1ccc(-c2cc(C(=O)OC)sc2C(F)(F)F)cc1`?
TDP1 inh: 0%; DT40 TDP1 CPT: -30%; HepG2 tox: 8%; IL-1B inflam inh: -21; TDP1 cell noCPT: 18µM*; TGFb inhibitor: -10%

How did O=C(CNC(=O)c1ccccc1Br)N/N=C/c1ccc(O)cc1 do in these assays?
TDP1 inh: 6%; DT40 TDP1 CPT: -4%; HepG2 tox: 0%; IL-1B inflam inh: 22; TDP1 cell noCPT: 10%; TGFb inhibitor: 2%

Results for Fc1ccc(-[n+]2nc(Nc3ccccc3)sc2-c2ccc(OCc3ccccc3)cc2)cc1 ?
DT40 TDP1 CPT: 16µM*; HepG2 tox: -28%; IL-1B inflam inh: 2; TDP1 cell noCPT: 23µM*; TGFb inhibitor: -25%

What do the screens show for `O=C(CN1C(=O)NC2(CCCC2)C1=O)NNC(=O)c1ccccc1F`?
TDP1 inh: 2%; DT40 TDP1 CPT: -9%; HepG2 tox: 1%; IL-1B inflam inh: 15; TDP1 cell noCPT: -2%; TGFb inhibitor: 23%

Results for COc1ccc(OC)c(/C=C/c2cc3ccccc3c[n+]2C)c1 ?
DT40 TDP1 CPT: 2.8µM*; HepG2 tox: -70%; TDP1 cell noCPT: 2µM*; TGFb inhibitor: -5%

Results for O=C(NCc1csc(-c2cccs2)n1)Nc1ccc(C(F)(F)F)cc1 ?
TDP1 inh: 4%; DT40 TDP1 CPT: 6%; HepG2 tox: -14%; TDP1 cell noCPT: inconclusive; TGFb inhibitor: -34%

What do the screens show for `CCOC(=O)C1(CCOC)CCN(Cc2ccccc2-c2ccco2)CC1`?
TDP1 inh: 0%; DT40 TDP1 CPT: inconclusive; HepG2 tox: -16%; IL-1B inflam inh: 13; TDP1 cell noCPT: inconclusive; TGFb inhibitor: -7%

What do the screens show for `Cc1cccc(NC(=O)c2ccc(F)c(S(=O)(=O)NCc3ccc4c(c3)OCO4)c2)c1`?
TDP1 inh: 8%; DT40 TDP1 CPT: -10%; HepG2 tox: -19%; TDP1 cell noCPT: -20%; TGFb inhibitor: inconclusive

Results for Nc1ncnc2c1ncn2[C@@H]1O[C@H](CNCC#Cc2ccccc2)[C@@H](O)[C@H]1O ?
TDP1 inh: 0%; DT40 TDP1 CPT: inconclusive; HepG2 tox: -23%; IL-1B inflam inh: inconclusive; TDP1 cell noCPT: inconclusive; TGFb inhibitor: 13%

Results for CC1=C(C(=O)OC(C)C)C(c2ccc(O)cc2)NC(=O)N1 (stereo not drawn) ?
DT40 TDP1 CPT: -1%; HepG2 tox: 3%; IL-1B inflam inh: 0; TDP1 cell noCPT: -4%; TGFb inhibitor: 8%

How did CCOC(=O)C1=C(COC(=O)CCOc2ccccc2)NC(=O)NC1C (stereo not drawn) do in these assays?
TDP1 inh: 1%; DT40 TDP1 CPT: 23µM*; HepG2 tox: -4%; IL-1B inflam inh: 5; TDP1 cell noCPT: 23µM*; TGFb inhibitor: -3%

How did O=C(Nc1cccc(Cl)c1)Nc1ccc2c(c1)OCO2 do in these assays?
TDP1 inh: 2%; DT40 TDP1 CPT: inconclusive; HepG2 tox: -27%; IL-1B inflam inh: inconclusive; TDP1 cell noCPT: 16µM*; TGFb inhibitor: -5%

How did COc1cccc(NC(=O)CSc2nccn2-c2cccc(OC)c2)c1 do in these assays?
TDP1 inh: 5%; DT40 TDP1 CPT: inconclusive; HepG2 tox: -45%; IL-1B inflam inh: -13; TDP1 cell noCPT: inconclusive; TGFb inhibitor: -19%

How did CCOc1ccc(CNC(=O)c2ccc3c(Cl)c4c(nc3c2)CCCC4)cc1 do in these assays?
TDP1 inh: 2%; DT40 TDP1 CPT: 21µM*; HepG2 tox: 1%; TDP1 cell noCPT: -68%; TGFb inhibitor: -11%
